From PubChem BioAssay
Shown are actives, neighbours in structure and some others; about 10% of the full set was active somewhere.
Lmaj_promast – Leishmania major promastigote growth inhibition, primary screen. Leishmania major promastigotes, resazurin fluorescence viability. inhibition, % at 10 µM. 200,000 tested, 9% active. AID 1063, 2008; in the data active means inhibition above about 50%;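 further: promastigotes grown with compound for 44 hours at 28 °C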
p97_inhibitor – inhibitors of human p97 ATPase, primary screen, biochemical | Transitional endoplasmic reticulum ATPase (Homo sapiens), P55072 | recombinant p97 ATPase, Kinase-Glo ATP luminescence, 3 h | inhibition, % at 8 µM | 220,000 tested, 0.42% active | AID 1481, 2009; in the data active means inhibition above about 15%;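 further: 0% = DMSO vehicle and 100% = wells lacking enzyme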
Insulin_prom_inh – inhibitors of insulin promoter-driven GFP, primary screen, imaging, TRM-6 cells (human fetal islet line), eGFP reporter, cell count; reporter expression induced with tamoxifen; inhibition, % at 2 µM; 130,000 tested, 0.9% active; AID 1273, 2008;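 active means inhibition above the mean plus 3 SD, with well images judged a real hit on visual review, cut at about 60% in these data, passing the limit was not always enough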
PTEN_del_growth – growth suppression of PTEN-null HCT116, primary screen, cell-based, CellTiter-Glo. HCT116 PTEN-null viability, 60 h; hits give low values. viability, % at 10 µM. 140,000 tested, 1.2% active. AID 827, 2007;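 active means viability at or below a set limit, 4 SD under the median of all tested compounds, cut at about 3.7% in these data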;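 further: PTEN knockout HCT116 line with beta catenin targeted HCT116 as companion control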
ROMK_primary – ROMK potassium channel modulators, primary screen, cell-based, thallium flux, MLSMR library; 130,000 tested, 2% active; Tet-inducible ROMK, thallium flux fluorescence; actives lie on both sides; B-score at 10 µM; ATP-sensitive inward rectifier potassium channel 1 (Homo sapiens), P48048;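 active means signal ratio slope over the read window, or its plate-corrected B-score, at least 3 SD from the plate mean, either direction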;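 further: B-score of the F/F0 ratio slope over 7 to 12 s after thallium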
HCT116_bCat-KO – primary screen for growth suppressors in beta-catenin knockout HCT116 cells (colon tumor, human); 140,000 tested, 1.5% active; HCT116 beta-catenin knockout viability, CellTiter-Glo, 60 h; hits give low values; viability, % at 10 µM; AID 818, 2007;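 active means viability at or under a set limit, the compound median less 4 SD, cut at about 6% in these data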;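 further: 0% = Hyamine 1622 control at 20 µM and 100% = untreated cell control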
The depositor's hits bear a star; x = no result given.

SMILES Lmaj_promast p97_inhibitor Insulin_prom_inh PTEN_del_growth ROMK_primary HCT116_bCat-KO
COc1ccccc1NC(=O)/C(=C/c1cccc([N+](=O)[O-])c1)c1ccccc1 89* 0 33 65 -0.0032 75
CCC(=O)c1c(OCc2ccccc2)ccc2c(C)cc(=O)oc12 15 1 7 x 0.54 x
COCCn1c(N)c(S(=O)(=O)c2cccs2)c2nc3ccccc3nc21 17 -1 31 89 x 96
COc1ccc(NS(=O)(=O)c2cc(N/C(=N\S(=O)(=O)c3ccccc3)c3ccc(F)cc3)ccc2Cl)cc1 76* 9 -76 16 x 19
CCOC(=O)c1cccc(Nc2ncnc3ccccc23)c1 47 7 -11 69 x 69
CCCN1CCN(C(=S)Nc2ccc3nc(N4CCN(CC)CC4)cc(C)c3c2)CC1 37 -6 x x 0.69 x
C=CCn1c[n+](CC(=O)c2ccc(Br)s2)c2ccccc21 3 10 x x x x
Cc1ccc2nc(-c3ccccc3)c(CN3CCSCC3)n2c1 63* 2 x x -0.39 x
